This is a sample that favours compounds with a hit; in the whole collection about 27% have one here.
CYP2C19 inhib: inhibitors of human CYP2C19; inhibition, % at 5 µM; 96,000 compounds, 21% hits; P33261; CYP2C19 Supersomes, luciferin-H EGE luminescence, 30 min; AID 778;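 active = CYP2C19 inhibition above a set limit at 5 µM in the primary screen, cut at about 50% in these data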;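 also: plate controls were negative control wells for no effect and 2.5 mM tranylcypromine positive control for full effect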
Target sequence (P33261 whole entry, looked up): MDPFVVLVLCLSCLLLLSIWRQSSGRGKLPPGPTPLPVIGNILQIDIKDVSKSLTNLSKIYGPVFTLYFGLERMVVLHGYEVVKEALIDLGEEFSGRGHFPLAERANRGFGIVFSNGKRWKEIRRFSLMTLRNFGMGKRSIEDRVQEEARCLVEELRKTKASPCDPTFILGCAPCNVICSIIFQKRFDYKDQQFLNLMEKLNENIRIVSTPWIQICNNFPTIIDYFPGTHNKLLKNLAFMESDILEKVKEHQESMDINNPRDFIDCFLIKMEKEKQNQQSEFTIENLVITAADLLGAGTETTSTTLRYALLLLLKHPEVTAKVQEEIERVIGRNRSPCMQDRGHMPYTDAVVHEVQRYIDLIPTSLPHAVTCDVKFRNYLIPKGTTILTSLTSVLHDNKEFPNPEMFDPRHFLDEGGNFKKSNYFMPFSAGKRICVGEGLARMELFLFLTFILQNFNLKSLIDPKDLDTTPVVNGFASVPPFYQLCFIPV
CYP2C9 inhib: human CYP2C9 inhibition; P11712; inhibition, % at 5 µM; CYP2C9 Supersomes, luciferin-H conversion, luminescence; 96,000 compounds, 20% hits;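 active = blocking of liver enzyme CYP2C9 beyond about 50% at 5 µM, limit read from the data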
CYP2C9 act: increases human cytochrome P450 2C9 activity; P11712; 96,000 compounds, 1.4% hits; activation factor at 5 µM; recombinant CYP2C9, luciferin-H conversion, luminescence; hits give high values; factor 1 = untreated enzyme, 0 = blocked; AID 1024;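 active = activation factor of 2 or more for CYP2C9 at a 5 µM dose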;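 also: 0 = sulfaphenazole-blocked wells and 1 = vehicle-only wells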
CYP2C19 act: activators of human cytochrome P450 2C19 | 96,000 tested, under 10 active | recombinant CYP2C19, luciferin-H EGE luminescence; hits give high values; 0 = fully inhibited enzyme, 1 = untreated enzyme | P33261 | activation factor at 5 µM;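 active = activation factor of at least 2 at 5 µM in the primary screen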;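 also: 0 = wells with 2.5 mM tranylcypromine and 1 = vehicle-only wells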
Cav3 T inh: inhibitors of human Cav3.2 T-type calcium channel; AID 449739; B-score at 10 µM; Cav3.2-expressing cells, Fluo-4 calcium fluorescence FDSS; hits give low values; 100,000 compounds, 4% hits;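 active = single-dose well whose peak fluorescence ratio is a statistical outlier from its plate by either plate-standardised score or position-corrected B-score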
Active calls of the source: *; nt = no result given.

SMILES	CYP2C19 inhib	CYP2C9 inhib	CYP2C9 act	CYP2C19 act	Cav3 T inh
CN(C(=O)c1cccc(C#N)c1)c1nnc(C2CCCO2)s1 (stereo not drawn)	1	6	0.9	1	-0.2
O=C(C1CC(c2cccc(Br)c2)=NO1)N1CCc2ccccc2C1 (stereo not drawn)	28	-46	1.5	0.7	-4.4*
CC(=O)Nc1ccccc1Nc1nc(NCCO)nc(N2CCCC2)n1	nt	nt	nt	nt	0.74
CCOc1ncccc1C(=O)OCC(=O)N1CC(=O)Nc2ccccc21	-11	-32	1.3	1.1	0.2
Cc1cccc(-c2nc(CN3CCCC(C(=O)NC4CCCCCC4)C3)c(C)o2)c1 (stereo not drawn)	19	44	0.6	0.8	-6.9*
CCOC(=O)c1[nH]c2ccccc2c1NC(=O)c1ccc2c(c1)OCO2	-4	20	0.8	1	nt
Brc1ccc2c(c1)CNc1c(ncnc1N1CCOCC1)O2	98*	58*	0.4	0	1.2
O=C(NC1CCCCC1)C(c1cccs1)N(Cc1cccs1)C(=O)c1cccs1 (stereo not drawn)	nt	nt	nt	nt	-5.3*
Cc1ccc(C(=O)COC(=O)c2n[nH]c(=O)c3ccccc23)cc1	26	21	0.8	0.7	-1.3
CCOc1ccc(Cl)cc1CSc1n[nH]c(CC)n1	94*	72*	0.3	0.1	-0.21
COc1ccc(Nc2nc3ccccc3nc2-n2nc(C)cc2C)cc1	23	-14	1.1	0.8	-1
COCCNC(=O)CN(C(=O)CCC(=O)Nc1cc(C)on1)c1ccccc1C	10	25	0.8	0.9	2.1
COc1cccc(C2CC(c3ccccc3Cl)n3nnnc3N2)c1 (stereo not drawn)	100*	89*	0.1	0	-0.2
CCCOc1ccc(C(=O)NC(=S)Nc2nc(C)c(C(=O)N(C)C)s2)cc1	63*	43	0.6	0.4	0.05
CCc1ccc(OCc2nc(-c3ccccn3)no2)c(Br)c1	95*	74*	0.3	0.1	-4.6*
Clc1ccc2[nH]c3c(c2c1)CCc1cn[nH]c1-3	18	55*	0.5	0.8	-0.34
O=C(CCSc1ccc(Cl)cc1)N1CCOCC1	nt	nt	nt	nt	1
Cc1ccc(C(=O)Oc2oc(-c3ccco3)nc2C=Nc2ccccc2)cc1	18	9	0.9	0.8	-0.56
CCC(C)NC(=O)CSc1nc2c(sc(=S)n2Cc2ccco2)c(=O)n1-c1ccccc1 (stereo not drawn)	-1	7	0.9	1	-1.7
CCn1nnnc1Oc1ccc(Cl)cc1	36	-3	1	0.6	0.87
O=C(CCS(=O)(=O)c1cc(Br)cc2c1N(C(=O)C1CC1)CC2)NCc1ccco1	48	45	0.5	0.5	0.15
CCOC(=O)CSC1=C(C#N)C(=O)NC2(CCCCC2)S1	24	61*	0.4	0.8	1.2
CC1CCCN(C(C(=O)Nc2ccc3c(c2)OCO3)c2ccccc2)C1 (stereo not drawn)	80*	82*	0.2	0.2	-2.8
O=C(O)COc1cccc2nsnc12	17	18	0.8	0.8	-0.13
CCn1nnnc1SCC(=O)Nc1nc(C)c(C)s1	nt	nt	nt	nt	0.42
SMILES	CYP2C19 inhib	CYP2C9 inhib	CYP2C9 act	CYP2C19 act	Cav3 T inh
CCOc1nc(Nc2ccc(OC)c(Cl)c2)nc(OCC)n1	5	8	0.9	0.9	-1.3
CCn1c(=S)[nH]c2cc(S(=O)(=O)N3CCCCC3)ccc21	45	51*	0.5	0.6	0.081
Cc1cc(O)c(C(C)C)cc1NC(=O)c1cccc(Cl)c1	60*	56*	0.4	0.4	-2.3
O=C(COc1ncnc2ccccc12)NCc1ccc2c(c1)OCO2	-2	6	0.9	1	-0.79
CCS(=O)(=O)N1CCC(C(=O)OCC(=O)c2ccc(Br)cc2)CC1	nt	nt	nt	nt	-0.14
CCOc1cccc2sc(=NC(=O)c3ccc(S(=O)(=O)N4CCOCC4)cc3)n(C)c12	32	56*	0.4	0.7	-1.1
Cc1cc(=O)[nH]c(SCCCOc2ccc(F)cc2)n1	14	1	1	0.9	0.52
CC(C)CNC(=O)COc1ncnc2ccccc12	-1	19	0.8	1	0.94
C[C@H]1O[C@H](O[C@H]2[C@H](O)[C@@H](O)[C@@H](O[C@H]3[C@H](O)[C@@H](O)C(O)O[C@@H]3CO)O[C@@H]2CO)[C@H](O)[C@@H](O)[C@@H]1N[C@H]1C=C(CO)[C@@H](O)[C@H](O)[C@H]1O (stereo partly drawn)	nt	nt	nt	nt	0.19
